Screening data (PubChem BioAssay)
Most compounds without a hit are left out; they make up all but 2.4% or so of the library.
AmpC inh det – inhibitors of E. coli AmpC beta-lactamase with detergent | purified AmpC, nitrocefin hydrolysis with detergent | 71,000 compounds, 0.09% hits | Potency, µM (doses to about 28.7 µM) | P00811 | AID 584; active = well fitted curve in the direction sought with a large enough effect; inconclusive = small, poorly fitted or top-dose-only effect
Target sequence (P00811 whole entry, looked up): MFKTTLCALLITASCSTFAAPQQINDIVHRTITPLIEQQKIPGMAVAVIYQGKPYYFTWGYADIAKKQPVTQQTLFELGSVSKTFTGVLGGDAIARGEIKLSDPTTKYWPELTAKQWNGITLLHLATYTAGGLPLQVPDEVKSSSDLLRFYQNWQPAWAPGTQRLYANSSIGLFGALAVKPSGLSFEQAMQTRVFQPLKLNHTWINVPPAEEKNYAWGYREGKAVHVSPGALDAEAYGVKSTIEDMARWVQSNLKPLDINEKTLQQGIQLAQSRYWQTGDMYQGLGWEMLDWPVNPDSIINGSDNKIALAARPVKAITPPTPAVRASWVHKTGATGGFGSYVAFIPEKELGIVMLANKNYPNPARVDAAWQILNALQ
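E. coli AmpC (5.3 nM) in 20 mM phosphate pH 7.0 with 0.01% Triton X-100, preincubated 15 min RT with compound; nitrocefin (2 uL of 800 uM stock) hydrolysis followed by 480 nm absorbance every 20 s over 4 min.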
AmpC inh no det – blocks E. coli AmpC beta-lactamase in absence of detergent; AID 585; Potency, µM (doses to about 28.7 µM); 71,000 compounds, 1.8% hits; AmpC nitrocefin hydrolysis, absorbance 480 nm, no detergent
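AmpC in 20 mM phosphate buffer pH 7.0 was preincubated 15 min at room temperature with compounds. Nitrocefin (800 uM stock) was then added and hydrolysis followed at 480 nm every 20 s for 4 min.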
Prx2 Sm inh – Schistosoma mansoni Prx2 inhibition | S. mansoni Prx2 activity coupled to TGR/GSH (TGR is thioredoxin glutathione reductase), NADPH fluorescence loss, qHTS | Potency, µM | 65,000 compounds, 0.07% hits
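Activity is read as the drop in NADPH fluorescence (365/450 nm), recorded every 30 sec for 8 min after H2O2 addition. Prx2 is coupled to TGR-driven NADPH oxidation through glutathione, in phosphate buffer pH 7.4.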
Anthrax LT inh – blocks cellular internalization of anthrax lethal toxin | Cells, anthrax lethal toxin internalization, FRET ratio (460/530) | Potency, µM (series often up to 40 µM), usual class: inhibitors | 70,000 compounds, 0.67% hits; also: nearly all actives have a fitted effect of over 50% in size
Hits are given with their value; . = inactive; ? = inconclusive; / = no result given; [ ] = dose if it differs, or a comment. Unless noted, calls follow the shape of the full dose curve.

SMILES	AmpC inh det	AmpC inh no det	Prx2 Sm inh	Anthrax LT inh
CC1=C(C(=O)OC(C)C)C(c2c[nH]c3ccccc23)n2ncnc2N1 (stereo unspecified)	.	4µM[single pt active]	.	.
N#Cc1c(NC(=O)CSc2n[nH]c(Cc3ccccc3)n2)oc(-c2ccccc2)c1-c1ccccc1	.	10µM	.	?
NCCCc1ccc2oc3ccccc3c2c1	.[5.75 µM]	.[5.75 µM]	.	.[8 µM]
C[C@@]12C[C@H](O)[C@@H]3[C@H](CCC4=CC(=O)CC[C@]43C)[C@H]1CC[C@@H]2c1csc(N)n1	.[5.75 µM]	.[5.75 µM]	.	.[8 µM]
CCOC(=O)N1CCN(c2c(NCC3CCCO3)c(=O)c2=O)CC1 (stereo unspecified)	.	4µM[single pt active]	.	.
O=C(NCCN1C(=O)C2C3C=CC(C3)C2C1=O)N1CCOCC1 (stereo unspecified)	.	4µM[single pt active]	.	.
O=[As](O)(O)c1ccc(Cc2ccc([As](=O)(O)O)cc2)cc1	.[5.75 µM]	.[5.75 µM]	0.17	?
NCCC(=O)O	.	.	.	?
S=C=Nc1cccc(C2(N3CCCCC3)CCCCC2)c1	.	.	.	12.6µM
O=C(NCCc1ccccc1)c1ccc(-n2cnnn2)cc1	.	.	.	.
CC(C)CN(CCNC(=O)CC1Oc2ccccc2NC1=O)CC(C)C (stereo unspecified)	.	4µM[single pt active]	.	.
CCOC(=O)C1CCN(CC(O)COc2ccc(C(C)=O)cc2)CC1 (stereo unspecified)	.	3.2µM[single pt active]	.	.
CCC(C)N1CC23C=CC(O2)C(C(=O)OC)C3C1=O (stereo unspecified)	.	4µM[single pt active]	.	.
N#Cc1c(C(F)(F)F)cc(C2CC2)[nH]c1=O	.	4µM[single pt active]	.	.
O=C(Nc1ccc(F)c(Cl)c1)c1ccc2c(=O)n3c(nc2c1)CCCCC3	.	.	.	.
C=CCCCCCCC=C	.	.	/	.
COc1ccccc1OCC(=O)Nc1oc(-c2ccccc2)c(-c2ccccc2)c1C#N	.	.	.	.
COc1ccc(NC(=O)CSc2nnc(Cn3c(=O)sc4ccccc43)n2C)cc1	.	?	.	.
CO[C@]1(NC(=O)Cc2cccs2)C(=O)N2C(C(=O)O)=C(COC(N)=O)CS[C@H]21	5µM	5µM	.	5µM
COc1ccc(S(=O)(=O)Cc2ccc(C(=O)NC3CC3)o2)cc1	.	.	.	.
COC(=O)c1cccc(C(=O)Nc2ccc(C)cc2)n1	.	.	.	5.01µM
Cn1c(-c2cccc(Br)c2)cnc1NCc1cccnc1	.	.	.	.
NC(=O)c1cccc(S(=O)(=O)N2CC(c3ccccc3)CC2=O)c1 (stereo unspecified)	.	4µM[single pt active]	.	.
O=c1[nH]c(=S)c2[nH]c(=O)n(-c3ccccc3)c2[nH]1	.[5.75 µM]	.[5.75 µM]	.	.[8 µM]
O=C(Cn1c(=O)oc2cc(S(=O)(=O)N3CCCC3)ccc21)NC1CCCc2ccccc21 (stereo unspecified)	.	2µM	.	?
SMILES	AmpC inh det	AmpC inh no det	Prx2 Sm inh	Anthrax LT inh
C=CCn1c(COc2ccc(CC)cc2)nnc1SC/C(O)=C(\C#N)c1nc2ccccc2[nH]1	.	1.3µM	.	.
COc1ccc(NC(=O)CCCN2C(=O)C3C4C=CC(C4)C3C2=O)c(OC)c1 (stereo unspecified)	.	.	.	.
COc1cc2c(=O)n(CC3CCCO3)c(=O)n(CC(=O)Nc3ccc(F)cc3F)c2cc1OC (stereo unspecified)	.	3.98µM[single pt active]	.	.
O=C(Nc1ccc(S(=O)(=O)N2CCc3ccccc32)cc1)c1ccc2c(c1)OCO2	.	12.6µM	.	?
O=C(c1ccccc1)c1cn(CC(=O)N2CCCC2)c2ccccc12	.	3.98µM[single pt active]	.	.
CCOC(=O)N1CCN(c2c(N3CCc4ccccc43)c(=O)c2=O)CC1	.	4µM[single pt active]	/	?
Cc1onc(-c2c(F)cccc2Cl)c1C(=O)NCc1cccs1	.	.	.	.
COc1c(O)cc2oc3cc(O)c(CC=C(C)C)c(O)c3c(=O)c2c1CC=C(C)C	.	.	.	?
CCC/C=C(\CCC)C(NS(=O)(=O)c1ccc(C(F)(F)F)cc1)c1ccc(C(=O)OC)cc1 (stereo unspecified)	.	13µM	.	.
CC1CC(C)CN(C(=O)C(NS(=O)(=O)c2ccc3c(c2)oc(=O)n3C)C(C)C)C1 (stereo unspecified)	.	4µM[single pt active]	.	.
Oc1c(Cl)c(Cl)c(Cl)c(Cl)c1Cl	.	.	/	20µM
CN1CCCC[C@@H]1CCN1CCCCC1	.[5.75 µM]	.[5.75 µM]	.	.[8 µM]
CC(C)OC(=O)C[C@H](NC(=O)OC(C)(C)C)c1ccccc1	/	/	/	.[8 µM]
COc1ccc(CN2C(=O)C3C4C=CC(C4)C3C2=O)cc1 (stereo unspecified)	.	.	.	.
Cc1noc(NS(=O)(=O)c2ccc(NC(=O)CSc3ncccn3)cc2)c1C	.	.	6.8	.
CN(Cc1ccccc1)c1oc(-c2ccco2)nc1C#N	.	.	.	10µM
O=C(Cn1ncc2c(=O)oc3ccccc3c21)NCC1CCCO1 (stereo unspecified)	.	4µM[single pt active]	.	.
Cc1cc(NC(=O)c2cc(-c3ccccn3)nc3ccccc23)no1	.	.	.	?
Oc1ccc(Nc2nc(N3CCCC3)c3ccccc3n2)cc1	.	?	.	13µM
Cn1c(Cn2c(=O)sc3ccccc32)nnc1SCC(=O)Nc1ccccc1	.	4µM[single pt active]	.	.
NCCCCCCNS(=O)(=O)c1ccc2c(Cl)cccc2c1	.	.	.	?
CN1CCN(CCc2ccc(Cl)c(Cl)c2)CC1	.	.	.	?
CCOC(=O)c1c(N)nn(C(C)=O)c1-c1ccccc1	.	.	.	.
Cc1cccc(NC(=O)C2CCN(S(=O)(=O)c3cccc4nsnc34)CC2)n1	.	.	.	.
CCCn1c(-c2ccc(F)cc2)nc2c(N3CCCN(Cc4ccccc4)CC3)nc(C)nc21	.	.	/	6.31µM
SMILES	AmpC inh det	AmpC inh no det	Prx2 Sm inh	Anthrax LT inh
COCCNC(=O)CSc1nc2cc(OC)c(OC)cc2c(=O)n1Cc1ccco1	.	.	.	.
Cn1c(=O)c(-c2cccc(F)c2)nc2cncnc21	.	.	.	.
NS(=O)(=O)c1cc2c(cc1Cl)=NC(CCC(=O)O)=NS=2(=O)O	.[5.75 µM]	.[5.75 µM]	.	.[8 µM]
CC(C)CC(NS(=O)(=O)c1ccc2c(c1)oc(=O)n2C)C(=O)NC1CCCc2ccccc21 (stereo unspecified)	.	4µM[single pt active]	.	.
Cc1ccc2c(CC(=O)OCc3csc(C)n3)coc2c1	.	.	.	.
COc1ccc(NC(=O)NCCCN2CCCCC2C)cc1 (stereo unspecified)	.	.	.	.
N#Cc1nc(-c2ccccc2F)oc1NCCN1CCOCC1	.	4µM[single pt active]	.	.
CCc1ccc(C2C(C#N)=C(N)SC(N)=C2C#N)cc1	.	.	/	13µM
CCCCCc1nnc(NC(=O)Cc2cccs2)s1	.	13µM	.	.
Cc1ccc(NC(=O)NCCN2C(=O)C3C4C=CC(C4)C3C2=O)cc1 (stereo unspecified)	.	3.98µM[single pt active]	.	.
CCN(CC)S(=O)(=O)c1ccc(NC2c3ccccc3C(=O)N2Cc2ccc3c(c2)OCO3)cc1 (stereo unspecified)	.	4µM[single pt active]	.	?
